The list is not random: actives were taken first. Their share in the collection is about 4.1%.
DAX1 inh-1: DAX1 (NR0B1) inhibition, primary screen. inhibition, % at 6.8 µM. 1.1% of 370,000 active. AID 652010. HEK293T StAR-luciferase reporter, SF-1/DAX-1 repression relief;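 active means inhibition above the mean over all tested compounds plus 3 SD, cut at about 3.6% in these data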;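 further: higher inhibition means more luminescence from relief of DAX-1 repression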
ssDAF12 agonist: S. stercoralis DAF-12 activation, primary screen; AID 652126; HEK293 ssDAF-12/GRIP1 lit1-tk-luc reporter, luminescence; % of 3 µM dafachronic acid response; 1% of 370,000 active; activation, % at 6.8 µM;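 active means activation above the mean over all tested compounds plus 3 SD, cut at about 0.9% in these data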
hgDAF12 agonist: activates the H. glycines DAF-12 receptor ligand-binding domain | 1.8% of 370,000 active | AID 687014 | HEK293 GAL4-hgDAF12 UAS-luciferase reporter, agonist luminescence; normalized to butyrate control | activation, % at 6.8 µM;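 active means activation above a cutoff set at the mean of all screened compounds plus 3 SD, cut at about 10% in these data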
DAX1 inh-2: inhibitors of human orphan nuclear receptor DAX1 (NR0B1) | P51843 | AID 504766 | inhibition, % at 6.75 µM | 0.99% of 340,000 active | HEK293 Gal4-DAX1 luciferase reporter, luminescence;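 active means inhibition above the mean over all tested compounds plus 3 SD, cut at about 4.2% in these data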;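 further: inhibition shows as a rise in luminescence from relieved DAX1 repression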
Target sequence (P51843 207-470 limits assumed): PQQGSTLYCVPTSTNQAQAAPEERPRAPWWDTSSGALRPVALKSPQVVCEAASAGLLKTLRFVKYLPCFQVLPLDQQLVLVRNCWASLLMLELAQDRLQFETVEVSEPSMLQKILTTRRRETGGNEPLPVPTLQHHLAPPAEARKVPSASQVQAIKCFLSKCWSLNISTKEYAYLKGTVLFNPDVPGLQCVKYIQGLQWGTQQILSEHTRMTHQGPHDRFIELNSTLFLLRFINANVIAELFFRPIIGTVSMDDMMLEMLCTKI
hcDAF-12 act: activators of H. contortus DAF-12 nuclear receptor | HEK293 hcDAF-12 lit1-tk-luc reporter, luminescence; 0% DMSO, 100% Δ7-dafachronic acid | activation, % at 6.8 µM | 1.4% of 370,000 active;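 active means activation above the mean of all tested compounds plus 3 SD, cut at about 5.5% in these data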
Hits are given with their value; n = inactive; x = no result given.

SMILES	DAX1 inh-1	ssDAF12 agonist	hgDAF12 agonist	DAX1 inh-2	hcDAF-12 act
CCNC(=S)NNC(=O)c1csc(CC)c1	n	n	n	7.0	n
Cc1ccccc1NC(=O)NCCN1C(=O)C2C3C=CC(C3)C2C1=O (configuration not stated)	n	n	n	4.7	n
CC(C)NC(=O)N(C)C[C@@H]1OCc2cn(nn2)CCCC(=O)N([C@H](C)CO)C[C@H]1C	n	n	n	n	n
CN(C)c1ccc(CNn2cnnc2SCc2ccc(F)cc2)cc1	n	n	n	n	n
COc1ccc(S(=O)(=O)N2CCN(CC(=O)c3c(N)n(C)c(=O)n(C)c3=O)CC2)cc1OC	n	n	n	5.2	n
COc1ccc2c(c1)OC/C(=C/c1cccs1)C2=O	4.2	n	n	n	n
COC(=O)[C@H](C(C)C)N1CCc2nnn(Cc3ccc(C)cc3)c2-c2cc(F)ccc2S1(=O)=O	n	n	n	x	n
COc1ccc(C(=O)NC(C)C2CC3CCC2C3)cc1 (configuration not stated)	n	n	n	n	n
CC(NC(=O)NC(N)=O)(C(F)(F)F)C(F)(F)F	n	n	n	5.5	n
COCCNC(=O)C(=O)N/N=C(\C)CC(=O)Nc1cccnc1	n	n	n	n	n
COc1ccc(OC)c(/C=N/NC(=O)c2cnccn2)c1	n	n	n	4.4	n
O=C(/C=C/c1ccc(Br)cc1)NC1CCCCCC1	n	n	n	n	n
Cn1c2ccccc2n2c(=O)c(Cl)c(-c3ccccc3)c(C#N)c12	n	n	n	n	n
O=C1c2ccccc2C(c2nnnn2-c2ccc3c(c2)OCCO3)N1Cc1ccc(F)cc1 (configuration not stated)	n	n	n	x	n
COCCn1c(C)cc(C(=O)COC(=O)c2ccc(-n3nc(C)cc3C)cc2)c1C	n	n	n	n	n
O=C1CSc2ccccc2N1Cc1ccc(F)cc1	n	1.4	n	n	n
CCCC12CN3CCN(CC(C3)/C1=N\NC(=O)Nc1ccccc1)C2	n	n	n	n	n
Cn1cccc1C(=O)NCCc1ccc(Cl)cc1	4.0	n	n	n	n
COCCN1CCCc2nc(-c3ccc(F)cc3)ccc21	n	n	n	x	n
Cc1cc(C)c(C)c(S(=O)(=O)Nc2ccccc2C(=O)O)c1C	n	n	n	4.9	n
CCOC(=O)CC(=O)CSc1nc2ccc(C)cc2cc1C#N	3.8	0.9	10.6	6.7	n
C=CCOc1c(Br)cc(/C=C2/C(=O)ON=C2C)cc1OC	n	n	n	n	n
O=C(NCCc1ccccc1)c1ccc(NC(=O)C2CCCC2)cc1	n	n	n	n	n
Oc1ccc(/C=N/Nc2nccnc2Cl)cc1	n	n	12	n	n
CCOc1cc(/C=N/NC(=O)c2cccs2)cc([N+](=O)[O-])c1O	n	n	12.3	n	n
SMILES	DAX1 inh-1	ssDAF12 agonist	hgDAF12 agonist	DAX1 inh-2	hcDAF-12 act
Clc1cccc(CN2CCCCCC2)c1	n	n	n	n	n
Cc1nnc(N2CCOCC2)c2nn(-c3ccccc3)c(C)c12	n	n	n	n	n
C[C@H](NC(=O)C[C@@H]1C[C@@H]2c3cc(NC(=O)C4CCC4)ccc3O[C@@H]2[C@@H](CO)O1)c1ccccc1	n	n	n	x	n
CCc1ccc(NC(=O)c2cc(CC(C)C)on2)cc1	n	n	n	5.1	n
O=C(O)CCSc1nc(C(F)(F)F)cc(=O)n1-c1ccccc1	n	n	n	5.7	n
CC(=O)N[C@@H](C)CCc1ccc(Oc2ccc(OC(C)C)nc2)cc1	x	n	n	x	n
COc1ccccc1NS(=O)(=O)c1cc(NC(=O)c2[nH]c(C)c(C(C)=O)c2C)ccc1N1CCOCC1	4.0	n	n	n	n
Cc1ccn(CCC(=O)NC2CC(C)(C)Cc3c2cnn3-c2ccccc2C)n1 (configuration not stated)	3.8	n	n	n	n
CC(Sc1nnc(Nc2ccccc2)s1)C(=O)Nc1nc(-c2ccccc2)cs1 (configuration not stated)	n	n	n	5.0	n
c1cnc(Sc2ccc3nnnn3n2)nc1	n	1.3	n	n	n
CC(NC(=O)c1ccco1)c1nc(-c2ccc(Cl)cc2)no1 (configuration not stated)	n	n	n	n	n
COc1cccc(-c2nnc(SCC(=O)OC(C)C)n2-c2ccc(Cl)cc2)c1	n	n	n	x	n
CCCCNC(=O)NS(=O)(=O)c1ccc(NC(=O)CSc2nnc(-c3cccs3)n2-c2ccc(OC)cc2)cc1	n	n	n	x	n
CCOc1ccc(C2CC(c3ccc(CC)cc3)Nc3nc(N)nn32)cc1 (configuration not stated)	n	n	n	4.3	n
COc1ccc(Nc2ncnc3c2oc2ccccc23)cc1	n	n	12	n	n
O=C(NCCc1ccccc1)c1oc2ccccc2c1COc1ccccc1	n	n	n	n	n
Nc1nc(-c2cccc(F)c2)cs1	n	0.9	n	5.2	n
Cc1ccccc1CNC(=S)OC1CCC12CCC(c1ccccc1)CC2 (configuration not stated)	n	n	n	x	n
O=C(c1cc(-c2ccc(Cl)cc2)nc2ccccc12)N1CCN(c2ncccn2)CC1	n	n	n	x	n
COc1ccc(C(=O)NC2CC2)cc1OC1CCN(Cc2ccc(F)cc2Cl)CC1	n	n	n	n	n
CC1CCCCN1C(=O)Cn1cnc2cc([N+](=O)[O-])ccc2c1=O (configuration not stated)	n	n	n	n	n
CSc1ccc(C2Nc3cccc4cccc(c34)N2)cc1	n	n	n	n	5.7
O=C(Nc1nc(-c2cccs2)cs1)c1ccc(Cl)s1	n	n	10.7	n	n
CN(CC1CCCN(CCc2ccccc2F)C1)C(=O)c1ccoc1 (configuration not stated)	n	n	n	n	n
Cc1cc(=O)[nH]c2ccc(S(=O)(=O)Nc3ccccc3)cc12	n	n	n	4.2	n
Cc1cccc(C)c1NC(=O)CN(c1c(C)cccc1C)S(C)(=O)=O	n	n	n	5.0	n
O=C(O)CCCCCNC(=O)C(=O)C1C(=O)Nc2ccccc21 (configuration not stated)	n	n	n	n	n
COCc1cn(-c2ccc3c(c2)[C@@]2(CC(=O)N(C)C2c2ccccc2)C(=O)N3CC(C)C)nn1 (some centres not stated)	n	n	n	x	n

Screening results (PubChem)
